Holding throughout (assay): log2 fold change, soluble protein after heating vs DMSO (PISA); higher = thermal stabilisation; K562 lysate, 10 uM; active = over 0.2 and 3.5 SD of the protein, either way, in both replicates (recomputed)
Compound in assay [1]: C1=CC=C(C=C1)[C@H](COC2=CC3=C(C=C2)NC(=O)N3)NC(=O)C4=CC=CN(C4=O)CC5=CC(=C(C=C5)F)F
The method, boiled down: (§1)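 K562 pellets were dounce-homogenised in PBS pH 7.4 containing 1 mM MgCl2, and the crude extract, at 1 mg/mL protein, was exposed to 10 μM compound for 30 min. Aliquots were heated for 3 min across 48°C-58°C, pooled, brought to 0.5% NP-40 at 4°C and spun at 21,000xg for 90 min, with the supernatant taken as soluble protein. TMTpro 16plex LC-MS/MS with equalised channel sums quantified that protein. Values are log-two fold changes in thermal stability relative to solvent controls, taken from duplicates.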

Compound in assay [2]: CC1=C(SC2=C1C(=N[C@H](C3=NN=C(N32)C)CC(=O)N)C4=CC=C(C=C4)Cl)C
Summed up: as §1

Compound in assay [3]: CC1=C2C(=CC=C1)N=C(N(C2=O)C3=CC=CC=C3C)CN4C=NC5=C(N=CN=C54)N
Summed up:
as §1

Compound in assay [4]: Cc1sc2c(c1C)C(c1ccc(Cl)cc1)=N[C@@H](CC(=O)OC(C)(C)C)c1nnc(C)n1-2
Summed up: as §1

Compound in assay [5]: c1ccc([C@@H]2C[C@H]2NC2CCNCC2)cc1
The method, boiled down:
as §1

Targets with a hit are over-represented here; the source holds about 8,800 in all. About 0.5% of all pairs of compound and target were hits. Unmarked numbers belong to inactive results.

UniProt Q96KF7, sequence (Q96KF7 whole entry, looked up): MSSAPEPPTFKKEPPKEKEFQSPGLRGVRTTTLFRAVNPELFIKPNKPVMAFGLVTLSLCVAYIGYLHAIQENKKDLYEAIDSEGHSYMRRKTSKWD
UniProt Q9NTJ3, sequence (Q9NTJ3 whole entry, looked up): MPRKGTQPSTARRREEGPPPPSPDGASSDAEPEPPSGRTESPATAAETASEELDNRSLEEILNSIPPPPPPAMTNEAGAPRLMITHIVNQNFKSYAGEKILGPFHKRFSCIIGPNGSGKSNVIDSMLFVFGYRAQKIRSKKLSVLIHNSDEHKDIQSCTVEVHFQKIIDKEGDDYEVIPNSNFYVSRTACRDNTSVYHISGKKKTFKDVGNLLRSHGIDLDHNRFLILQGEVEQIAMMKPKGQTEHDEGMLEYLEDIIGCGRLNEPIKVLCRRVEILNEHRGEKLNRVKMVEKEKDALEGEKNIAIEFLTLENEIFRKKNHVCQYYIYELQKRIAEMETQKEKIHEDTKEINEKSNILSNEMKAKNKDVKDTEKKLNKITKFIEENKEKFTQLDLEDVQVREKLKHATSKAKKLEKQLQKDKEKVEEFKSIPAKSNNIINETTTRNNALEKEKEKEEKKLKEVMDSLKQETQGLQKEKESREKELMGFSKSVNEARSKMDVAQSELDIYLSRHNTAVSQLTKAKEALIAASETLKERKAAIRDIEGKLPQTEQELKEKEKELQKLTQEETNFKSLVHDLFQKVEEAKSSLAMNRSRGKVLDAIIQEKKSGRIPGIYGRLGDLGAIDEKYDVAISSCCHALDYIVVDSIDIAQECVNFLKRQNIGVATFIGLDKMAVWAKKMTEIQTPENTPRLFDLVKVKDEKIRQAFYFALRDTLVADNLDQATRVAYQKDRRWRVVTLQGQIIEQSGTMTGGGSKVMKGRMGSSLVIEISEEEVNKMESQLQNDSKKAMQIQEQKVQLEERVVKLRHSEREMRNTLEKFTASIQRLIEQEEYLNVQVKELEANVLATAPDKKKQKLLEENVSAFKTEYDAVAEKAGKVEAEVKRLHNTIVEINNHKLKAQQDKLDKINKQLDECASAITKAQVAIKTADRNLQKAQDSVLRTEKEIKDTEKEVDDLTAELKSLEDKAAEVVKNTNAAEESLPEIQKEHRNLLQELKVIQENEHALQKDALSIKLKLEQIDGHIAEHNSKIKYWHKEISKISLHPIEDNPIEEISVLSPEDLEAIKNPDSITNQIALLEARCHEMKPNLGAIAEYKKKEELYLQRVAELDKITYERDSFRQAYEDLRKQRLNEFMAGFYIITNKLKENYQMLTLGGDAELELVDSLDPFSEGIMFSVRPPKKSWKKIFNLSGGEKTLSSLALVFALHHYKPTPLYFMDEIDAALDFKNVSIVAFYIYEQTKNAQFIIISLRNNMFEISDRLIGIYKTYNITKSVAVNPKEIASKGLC
UniProt Q92844, sequence (Q92844 whole entry, looked up): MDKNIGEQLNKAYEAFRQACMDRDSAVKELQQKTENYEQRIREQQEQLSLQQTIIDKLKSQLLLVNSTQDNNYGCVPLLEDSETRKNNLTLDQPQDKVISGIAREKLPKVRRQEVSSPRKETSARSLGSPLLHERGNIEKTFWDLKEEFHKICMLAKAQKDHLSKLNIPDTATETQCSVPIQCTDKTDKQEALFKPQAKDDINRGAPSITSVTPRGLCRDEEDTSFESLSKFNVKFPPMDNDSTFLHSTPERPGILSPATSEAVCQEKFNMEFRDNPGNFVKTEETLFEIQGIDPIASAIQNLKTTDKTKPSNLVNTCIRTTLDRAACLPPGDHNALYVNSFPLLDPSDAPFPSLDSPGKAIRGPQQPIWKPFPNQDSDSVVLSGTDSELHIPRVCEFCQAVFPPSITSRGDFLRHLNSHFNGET
UniProt Q9UJC5, sequence (Q9UJC5 whole entry, looked up): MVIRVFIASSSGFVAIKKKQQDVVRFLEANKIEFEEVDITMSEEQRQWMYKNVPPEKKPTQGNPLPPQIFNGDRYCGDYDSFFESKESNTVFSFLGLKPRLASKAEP
UniProt P35610, sequence (P35610 whole entry, looked up): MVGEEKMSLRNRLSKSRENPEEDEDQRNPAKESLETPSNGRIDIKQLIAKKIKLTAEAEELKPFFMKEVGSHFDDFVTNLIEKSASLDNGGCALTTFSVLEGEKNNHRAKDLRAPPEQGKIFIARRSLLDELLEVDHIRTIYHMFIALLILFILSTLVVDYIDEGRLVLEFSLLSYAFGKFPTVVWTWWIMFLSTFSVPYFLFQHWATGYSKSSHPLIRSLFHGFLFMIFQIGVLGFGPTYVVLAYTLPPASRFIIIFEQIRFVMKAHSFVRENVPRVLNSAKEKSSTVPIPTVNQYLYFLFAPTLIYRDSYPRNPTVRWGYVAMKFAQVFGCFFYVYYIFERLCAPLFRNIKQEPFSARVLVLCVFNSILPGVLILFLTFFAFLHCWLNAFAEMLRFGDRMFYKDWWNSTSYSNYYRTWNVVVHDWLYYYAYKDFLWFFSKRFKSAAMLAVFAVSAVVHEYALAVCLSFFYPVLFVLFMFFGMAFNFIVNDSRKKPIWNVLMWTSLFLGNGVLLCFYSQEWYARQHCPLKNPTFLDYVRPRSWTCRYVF
UniProt Q9BXS9, sequence (Q9BXS9 whole entry, looked up): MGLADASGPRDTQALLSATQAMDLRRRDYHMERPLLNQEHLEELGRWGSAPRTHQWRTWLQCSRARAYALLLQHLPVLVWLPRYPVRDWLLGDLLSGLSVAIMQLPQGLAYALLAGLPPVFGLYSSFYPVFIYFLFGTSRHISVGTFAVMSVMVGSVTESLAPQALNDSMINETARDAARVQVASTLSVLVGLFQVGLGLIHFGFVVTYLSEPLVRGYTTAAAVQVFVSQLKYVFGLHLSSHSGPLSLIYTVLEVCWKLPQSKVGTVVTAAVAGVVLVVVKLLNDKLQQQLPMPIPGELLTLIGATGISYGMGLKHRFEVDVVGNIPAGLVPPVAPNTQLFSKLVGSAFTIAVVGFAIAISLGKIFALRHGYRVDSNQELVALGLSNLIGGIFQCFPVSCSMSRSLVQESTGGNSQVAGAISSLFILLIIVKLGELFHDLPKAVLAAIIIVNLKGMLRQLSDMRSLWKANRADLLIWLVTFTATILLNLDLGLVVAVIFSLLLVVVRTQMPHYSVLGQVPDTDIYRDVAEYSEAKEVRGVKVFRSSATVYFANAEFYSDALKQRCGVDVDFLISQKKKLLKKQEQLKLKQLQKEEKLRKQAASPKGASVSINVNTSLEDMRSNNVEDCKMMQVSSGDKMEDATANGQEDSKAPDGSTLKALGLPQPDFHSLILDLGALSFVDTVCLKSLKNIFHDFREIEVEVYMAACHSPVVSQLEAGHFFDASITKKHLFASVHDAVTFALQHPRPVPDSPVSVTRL
UniProt Q16563, sequence (Q16563 whole entry, looked up): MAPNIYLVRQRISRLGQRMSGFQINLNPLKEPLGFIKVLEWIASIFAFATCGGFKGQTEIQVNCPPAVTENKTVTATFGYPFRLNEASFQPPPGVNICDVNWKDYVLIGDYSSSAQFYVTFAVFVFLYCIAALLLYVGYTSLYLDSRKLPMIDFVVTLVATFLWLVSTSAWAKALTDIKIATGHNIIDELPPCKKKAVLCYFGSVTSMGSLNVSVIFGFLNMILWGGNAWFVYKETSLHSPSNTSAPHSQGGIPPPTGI
UniProt Q6NXT6, sequence (Q6NXT6 whole entry, looked up): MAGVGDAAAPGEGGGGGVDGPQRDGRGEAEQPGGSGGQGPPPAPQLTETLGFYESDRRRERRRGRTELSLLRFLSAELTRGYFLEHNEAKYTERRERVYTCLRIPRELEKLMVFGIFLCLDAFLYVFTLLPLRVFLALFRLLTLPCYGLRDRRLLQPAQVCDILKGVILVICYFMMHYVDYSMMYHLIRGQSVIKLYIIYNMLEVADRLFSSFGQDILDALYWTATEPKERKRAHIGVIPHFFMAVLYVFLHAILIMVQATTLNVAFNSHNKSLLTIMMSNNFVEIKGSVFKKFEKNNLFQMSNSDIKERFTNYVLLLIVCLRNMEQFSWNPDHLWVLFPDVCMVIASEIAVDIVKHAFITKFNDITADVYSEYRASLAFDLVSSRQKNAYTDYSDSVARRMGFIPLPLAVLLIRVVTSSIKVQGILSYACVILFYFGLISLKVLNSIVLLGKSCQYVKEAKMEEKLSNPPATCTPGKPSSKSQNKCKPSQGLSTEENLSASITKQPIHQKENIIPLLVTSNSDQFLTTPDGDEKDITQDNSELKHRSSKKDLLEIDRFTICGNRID
UniProt Q08AE8, sequence (Q08AE8 whole entry, looked up): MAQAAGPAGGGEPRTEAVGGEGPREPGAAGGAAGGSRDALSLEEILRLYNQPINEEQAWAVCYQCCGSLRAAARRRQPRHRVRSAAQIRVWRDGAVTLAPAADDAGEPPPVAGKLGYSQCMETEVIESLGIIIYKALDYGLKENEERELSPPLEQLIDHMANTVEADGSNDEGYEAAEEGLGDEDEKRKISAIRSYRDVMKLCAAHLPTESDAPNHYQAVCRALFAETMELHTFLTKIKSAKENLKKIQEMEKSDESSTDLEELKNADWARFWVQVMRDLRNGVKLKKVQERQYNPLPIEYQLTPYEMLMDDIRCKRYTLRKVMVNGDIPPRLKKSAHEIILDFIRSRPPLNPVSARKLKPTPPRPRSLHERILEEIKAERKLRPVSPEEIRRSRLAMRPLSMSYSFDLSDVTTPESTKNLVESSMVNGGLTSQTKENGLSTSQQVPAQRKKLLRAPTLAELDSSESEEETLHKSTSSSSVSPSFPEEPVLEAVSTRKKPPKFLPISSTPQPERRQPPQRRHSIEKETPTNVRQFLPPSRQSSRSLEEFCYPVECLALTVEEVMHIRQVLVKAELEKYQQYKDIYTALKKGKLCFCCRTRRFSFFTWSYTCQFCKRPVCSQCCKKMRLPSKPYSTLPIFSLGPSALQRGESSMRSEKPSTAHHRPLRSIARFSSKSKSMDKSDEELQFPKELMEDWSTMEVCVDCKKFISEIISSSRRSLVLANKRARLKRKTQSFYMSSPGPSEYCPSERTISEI
UniProt P62318, sequence (P62318 whole entry, looked up): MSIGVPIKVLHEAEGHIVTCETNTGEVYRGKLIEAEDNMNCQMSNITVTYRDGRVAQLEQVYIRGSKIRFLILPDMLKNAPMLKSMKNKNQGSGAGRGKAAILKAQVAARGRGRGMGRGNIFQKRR

Consider SMN1 (UniProt Q16637), for which the log2 fold change in assay [1] is 0.083; in assay [2], -0.054; in assay [3], 0.054; in assay [4], -0.012; in assay [5], 0.024.
For SNAP23 (UniProt O00161), the log2 fold change in assay [1] is 0.059; in assay [2] it was -0.038; in assay [3], -0.005; in assay [4], 0.007; in assay [5] it was 0.066.
Regarding SMAD2 (UniProt Q15796), the log2 fold change is -0.006 in assay [1]; 0.024 in assay [2]; -0.104 in assay [3]; 0.023 in assay [4]; 0 in assay [5].
With STK39 (UniProt Q9UEW8), the log2 fold change is 0.011 in assay [1]; -0.056 in assay [2]; 0.049 in assay [3]; 0 in assay [4]; 0.078 in assay [5].
In the case of SRM (UniProt P19623), the log2 fold change in assay [1] was -0.007; in assay [2] it was 0.029; in assay [3], 0.001; in assay [4] it was 0.009; in assay [5], 0.039.
In the case of SNRPD3 (UniProt P62318), the log2 fold change in assay [1] was -0.02; in assay [2] it was -0.011; in assay [3] it was 0.022; in assay [4] it was -0.027; in assay [5], -0.118.
The matching figures for SH3BGRL2 (UniProt Q9UJC5): 0.048, 0.085, -0.027, -0.001 and 0.083.
The corresponding values for SSU72 (UniProt Q9NP77) are 0.014, 0.017, 0.078, 0.004 and -0.17.
For the target SLC12A6 (UniProt Q9UHW9), the log2 fold change was 0.006 in assay [1]; 0.017 in assay [2]; 0.017 in assay [3]; 0.036 in assay [4]; 0.008 in assay [5].
Turning to TAPT1 (UniProt Q6NXT6), the log2 fold change was -0.004 in assay [1]; -0.023 in assay [2]; 0.092 in assay [3]; -0.07 in assay [4]; -0.128 in assay [5].
Turning to SLC26A6 (UniProt Q9BXS9), the log2 fold change was -0.053 in assay [1]; 0.067 in assay [2]; 0.011 in assay [3]; -0.556 in assay [4]; -0.096 in assay [5].
For the target SLC25A17 (UniProt O43808), the log2 fold change in assay [1] was -0.014; in assay [2] it was 0.007; in assay [3], -0.024; in assay [4], -0.096; in assay [5], -0.163.
Regarding SPIRE1 (UniProt Q08AE8), the log2 fold change is -0.008 in assay [1]; 0.031 in assay [2]; -0.006 in assay [3]; -0.053 in assay [4]; -0.212 in assay [5].
With SHC1 isoform 6 (UniProt P29353), the log2 fold change in assay [1] was 0.019; in assay [2], 0.006; in assay [3] it was 0.056; in assay [4], 0.087; in assay [5] it was 0.25.
Regarding SLC25A38 (UniProt Q96DW6), the log2 fold change is 0.099 in assay [1]; 0 in assay [2]; 0.013 in assay [3]; -0.323 in assay [4]; -0.047 in assay [5].
For the target SPHK1 isoform 2 (UniProt Q9NYA1), the log2 fold change in assay [1] was -0.014; in assay [2], -0.034; in assay [3], -0.038; in assay [4], -0.003; in assay [5], 0.092.
Take SMIM8 (UniProt Q96KF7): the log2 fold change in assay [1] was 0.061; in assay [2], 0.044; in assay [3], 0.004; in assay [4] it was 0.047; in assay [5], -0.157.
As for SRRT (UniProt Q9BXP5), the log2 fold change in assay [1] was -0.003; in assay [2], 0.02; in assay [3], -0.002; in assay [4], 0.021; in assay [5], 0.068.
For the target TANGO6 (UniProt Q9C0B7), the log2 fold change in assay [1] was 0.05; in assay [2], -0.021; in assay [3], -0.036; in assay [4] it was 0.043; in assay [5], -0.009.
For the target SOAT1 (UniProt P35610), the log2 fold change in assay [1] was 0.041; in assay [2] it was -0.002; in assay [3] it was -0.008; in assay [4] it was 0.282 (active); in assay [5], -0.06.
The matching figures for TANK (UniProt Q92844): 0.04, -0.088, -0.023, -0.079 and -0.025.
Turning to SYPL1 (UniProt Q16563), the log2 fold change in assay [1] is -0.075; in assay [2], 0.003; in assay [3] it was -0.01; in assay [4], -0.041; in assay [5], -0.123.
Turning to SMC4 (UniProt Q9NTJ3), the log2 fold change in assay [1] is -0.033; in assay [2], 0.003; in assay [3], -0.011; in assay [4] it was -0.005; in assay [5], 0.055.
On to SSNA1 (UniProt O43805), for which the log2 fold change in assay [1] was 0.034; in assay [2] it was -0.038; in assay [3] it was 0.009; in assay [4], -0.129; in assay [5], -0.075.

Values taken from the supplement of paper PMC10849652.
